# System: LXRb:RXRa (NR concentration 270 nM, RXRa partner concentration 90 nM)
# Assay: PBM binding z-score (relative to random genomic background probes); higher = stronger binding; sequences stand for … in GC…GCGATTGACAGCGTAGAATGAAGG
# Procedure: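 Protein-binding microarray (Agilent 4x180K custom design, double-stranded 60-nt probes: 5' GC cap, 34-nt variable region, 24-nt constant primer region; full probe sequence given). Purified or IVT nuclear receptor:RXRα heterodimers (3:1 NR:RXRα, mostly 270:90 nM) or homodimers were incubated for 1 h in PBS with 2% milk and no ligand, then detected with Alexa488 antibodies. Fluorescence from o1-orientation probes (~5 replicates averaged) was converted to z-scores against 500 random hg19 background probes. Variable regions are seed direct-repeat (DR0–DR5) sites, all their single-nucleotide variants and half-site ablations.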
row,Sequence,PBM binding z-score
1,AATACAGGGTCATCGTACGCCAGAGTACGCACAG,4.92
2,GATACAGGGTCAAGGTCAGAGTACGCGTATTGAT,4.85
3,CCAACTAGGTCAAAGGACAGTGAAAGGCGACGTA,1.91
4,CAAACTAGGTCAAGAGGTCAAAGTTCGCTTCCCG,6.05
5,CACACTAGGTCACAGAGGTCAAAGTCCGTGCGTA,6.24
6,CCTACTGGGCCACTAAAGGTCATTGATTCAGTGA,5.49
7,ATATGTAGGTTACATCCGGGTCATCCAGGCTATG,2.76
8,CGTCAAAGATCAAGGTAACGTAACAGAAAGCAGC,0.0744
9,GGAACGAGGGCATTCGAGTTCATAGCATGGCGAT,3.44
10,TTACCAAGGTGAAAGGTCGTTGCTGCACGCCTTG,2.89
11,TTACCAAGGTGAACGGTCGTTGATGCACGCCTTG,0.334
12,ATATGTAGTTTATCGGGTCATTCAGTTTGCGCAT,2.94
13,CGTCCAAAGTCAAAGGTCAGTGAAGAGATGACGG,3.44
14,CGAACTACGTCATCCAGGACAGTGAATACATTGA,-0.00555
15,ATCGAAAGGTCGACGCGGTGAGTATACACCGTTT,2.25
16,CAAACTAGGTCACAAAAGGTCAAAGTCGAATGAC,7.76
17,AATACAAGGTCATCGTAGGCCAGAGTACGCACAG,5.13
18,CGAACAAGGTCACCAGGACAGTGAAGAGGTTGGA,4.28
19,CAAACCAGGTCAAGAGGTCAAAGTCCGCTTCCCG,5.73
20,CGTCCAAGGTCAGCGGGTCAGTGAAAGCGACGTG,3.11

row,Sequence,PBM binding z-score
1,CCTTACGGGTCCCTCCAGGTTATAGCATCGGAGT,-0.459
2,CGTCCAAGGTCATAGAGGTCAGTGAATGCCGAGT,5.69
3,TCTCGGAGGACACAAAGGTCAGAGCTTTCCAGAG,3.15
4,CGTACAAGGTCAAAGGTCAGTGAAGAGATGACGG,6.66
5,CGAACAAGGTCATCCAGGACAGTGAATACATTGA,4.67
6,CCTACTGGGCCAAAAAGTTCATTGATGCCGATAA,1.09
7,AGAATGAGGTCATTAAGATCAGGGAATTGCGGTC,4.71
8,TAGCCTAAGTCATGCGGGCCAGTATAGTGTCGGC,-0.501
9,TATCAAAGTTCAAAGGTAACGTAAGTATCCACAC,4.98
10,GATACAGGGTCAGCTACAGGCCAGAGTATGGAAA,2.51
11,ATCGAAAGGTCGACGAGGTGAGTAAACACCGTTT,2.87
12,CCTTACGGGTCACTGACAGGTTATAGCGTTTGGA,3.4
13,AGAATGAGGTCAAGATCAGGGAAACAGAATACAT,5.08
14,CGTCAAAGTTCAAGGTCACGTAACAGAAAGCAGC,5.52
15,CAAACCAGGTCAAAGGTCAAAGTCGAGCCAACCA,7.49
16,CGTCAAAGTTCAACTAAGGTTACGTAAAGCACGC,5.4
17,CGTCCAAGGACAATGCTAGGTCAGTGAAAGCATT,-0.0607
18,TCTAGTCGGTCAAAGGTCACACACTCGAAATGCG,5.97
19,CGAACTAGGTCAAGGACAGTAAATCTCCGCACGC,1.45
20,CGAACGAGGTCACCAGGACAGTGAAGAGGTTGGA,4.94

# From the supplement of paper PMC6555819
